Data as given in PubChem BioAssay (EPA / NIEHS).
Results filed as inconclusive are left out. Active and inactive are the calls of the source. Rule for the calls, unless noted: active = hit-call score of the fitted dose curve at least 0.9, where 1 is the maximum; inactive = score below 0.9.

Legend:
[1] = ATG_TAL_CIS: Attagene CIS-FACTORIAL HepG2 Assay for human TAL Basal Promoter (AID 2282966); conditions: HepG2 Attagene cis-factorial TAL promoter reporter; actives raise or lower the signal;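 note: background control endpoint measuring basal TAL promoter reporter mRNA not a specific factor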
Outline: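 In this cell-based multiplex, HepG2 liver cells bearing cis-promoter reporter constructs are dosed for 24 hours. Total RNA is reverse-transcribed and amplified, labelled fragments are sized by capillary electrophoresis, and signal changes are fitted bidirectionally versus DMSO.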

[2] = ATG_TGFb_CIS: Attagene CIS-FACTORIAL HepG2 Assay for human Transforming Growth Factor (TGF) (AID 2282967); conditions: HepG2 Attagene CIS TGFb reporter, mRNA transcription; actives raise or lower the signal
Outline: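 Bidirectional fitting relative to DMSO gave the endpoint. Underlying data: reporter mRNA from HepG2 cells carrying transiently transfected cis-regulated reporter constructs, harvested 24 h after dosing and analyzed by RT-PCR and capillary electrophoresis.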

[3] = ATG_VDRE_CIS: Attagene CIS-FACTORIAL HepG2 Assay for human Vitamin D Receptor Element (VDRE) (AID 2282968); conditions: HepG2 VDRE cis-reporter transcription, actives raise or lower the signal
Outline: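 In transiently transfected HepG2 liver cells, gain or loss of reporter mRNA after 24 h exposure is scored relative to DMSO, using fluorescence detection by capillary electrophoresis of RT-PCR products.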

[4] = biological target: Nuclear receptor subfamily 1 group I member 3 (Homo sapiens) (UniProt Q14994); assay: ATG_CAR_TRANS: Attagene TRANS-FACTORIAL HepG2 Assay for human Constitutive Androstane Receptor (CAR) (AID 2282969; active = hit-call score of the fitted dose curve at least 0.9, where 1 is the maximum;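 note: activators raise reporter mRNA above DMSO so AC50 marks induction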); conditions: HepG2 Attagene TRANS-FACTORIAL CAR reporter
Chain of Nuclear receptor subfamily 1 group I member 3 (Homo sapiens) (Q14994 whole entry, looked up, the tested form may be a part): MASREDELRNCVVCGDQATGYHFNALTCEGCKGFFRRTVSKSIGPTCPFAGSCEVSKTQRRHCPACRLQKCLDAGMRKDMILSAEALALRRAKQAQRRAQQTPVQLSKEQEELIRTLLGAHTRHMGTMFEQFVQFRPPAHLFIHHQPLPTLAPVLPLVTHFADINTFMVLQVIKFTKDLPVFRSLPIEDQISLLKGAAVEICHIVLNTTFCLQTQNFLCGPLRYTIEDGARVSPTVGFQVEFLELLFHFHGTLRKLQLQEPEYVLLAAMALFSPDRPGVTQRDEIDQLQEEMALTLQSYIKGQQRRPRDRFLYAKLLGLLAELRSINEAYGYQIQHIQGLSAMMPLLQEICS
Outline: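 Readout is reporter mRNA induction, quantified by fluorescent primer extension and capillary electrophoresis after RT-PCR. Cells were HepG2 transiently carrying chimeric NR-Gal4 constructs with GAL4-UAS reporters, treated for 24 h; activity scored upward from DMSO.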

[5] = biological target: X-box-binding protein 1 (Homo sapiens) (UniProt P17861); assay: ATG_Xbp1_CIS: Attagene CIS-FACTORIAL HepG2 Assay for human X-box Binding Protein 1 (XBP1) (AID 2282972); conditions: HepG2 XBP1 cis-element reporter, Attagene multiplex; actives raise or lower the signal
Chain of X-box-binding protein 1 (Homo sapiens) (P17861 whole entry, looked up, the tested form may be a part): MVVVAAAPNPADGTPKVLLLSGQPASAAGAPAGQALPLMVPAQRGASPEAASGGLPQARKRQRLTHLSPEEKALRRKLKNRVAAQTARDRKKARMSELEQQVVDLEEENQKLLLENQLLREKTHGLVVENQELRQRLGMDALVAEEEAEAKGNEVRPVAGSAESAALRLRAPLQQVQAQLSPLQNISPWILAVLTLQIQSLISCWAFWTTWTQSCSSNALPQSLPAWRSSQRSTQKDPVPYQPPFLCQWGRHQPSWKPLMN
Outline: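 Fluorescence-labelled cDNA fragments from reporter transcripts, separated by capillary electrophoresis, give the signal. Source: HepG2 cells transfected with promoter-driven reporter units, harvested 24 h post-dose. DMSO served as reference for bidirectional curve fitting.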

[6] = ATG_M_19_TRANS: Attagene TRANS-FACTORIAL HepG2 Assay for M19 Transcription Factor (Internal Marker) (AID 2282974; active = hit-call score of the fitted dose curve at least 0.9, where 1 is the maximum); conditions: HepG2 Attagene TRANS-FACTORIAL M19 internal marker reporter
Outline: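 HepG2 transiently transfected with GAL4-UAS multiplex reporter constructs, exposed 24 h; reporter RNA quantified by RT-PCR, 6-FAM labeling, HpaI digestion and capillary electrophoresis; internal background marker fitted upward versus DMSO.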

[7] = ATG_GAL4_TRANS: Attagene TRANS-FACTORIAL HepG2 Assay for GAL4 (Internal Marker) (AID 2282976; active = hit-call score of the fitted dose curve at least 0.9, where 1 is the maximum); conditions: HepG2 Attagene TRANS GAL4 internal marker reporter
Outline: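 RT-PCR/capillary electrophoresis readout of reporter mRNA. HepG2, transient MRTU transfection (GAL4-UAS reporters), 24 h compound exposure. Background-control endpoint, positive direction vs DMSO baseline.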

[8] = biological target: Estrogen-related receptor gamma (Homo sapiens) (UniProt P62508); assay: ATG_ERRg_TRANS: Attagene TRANS-FACTORIAL HepG2 Assay for human Estrogen-Related Receptor gamma (ERRg) (AID 2282977; active = hit-call score of the fitted dose curve at least 0.9, where 1 is the maximum;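 note: hits increase reporter signal over DMSO so potencies reflect activators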); conditions: HepG2 Attagene TRANS reporter, ERRg transactivation
Chain of Estrogen-related receptor gamma (Homo sapiens) (P62508 whole entry, looked up, the tested form may be a part): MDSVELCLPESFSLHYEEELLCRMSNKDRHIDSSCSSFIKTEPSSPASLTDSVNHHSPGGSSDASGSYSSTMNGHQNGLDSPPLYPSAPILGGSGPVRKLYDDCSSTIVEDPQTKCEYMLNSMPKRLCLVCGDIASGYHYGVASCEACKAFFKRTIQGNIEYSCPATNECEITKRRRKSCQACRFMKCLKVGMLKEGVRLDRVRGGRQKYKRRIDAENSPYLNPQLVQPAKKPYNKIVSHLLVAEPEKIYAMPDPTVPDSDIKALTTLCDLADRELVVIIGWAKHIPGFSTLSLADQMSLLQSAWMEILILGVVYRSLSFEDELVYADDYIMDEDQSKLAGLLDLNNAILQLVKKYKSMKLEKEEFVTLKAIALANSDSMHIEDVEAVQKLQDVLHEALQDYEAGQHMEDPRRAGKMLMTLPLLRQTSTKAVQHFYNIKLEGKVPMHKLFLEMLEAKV
Outline: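 Transient HepG2 transfectants, 24 h compound exposure, GAL4-UAS reporter mRNA by RT-PCR/6-FAM labelling/capillary electrophoresis; positive direction vs DMSO.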

[9] = biological target: Oxysterols receptor LXR-alpha (Homo sapiens) (UniProt Q13133); assay: ATG_LXRa_TRANS: Attagene TRANS-FACTORIAL HepG2 Assay for human Liver X Receptor alpha (LXRa) (AID 2282980; active = hit-call score of the fitted dose curve at least 0.9, where 1 is the maximum); conditions: HepG2 Attagene TRANS reporter, LXRa transactivation
Chain of Oxysterols receptor LXR-alpha (Homo sapiens) (Q13133 whole entry, looked up, the tested form may be a part): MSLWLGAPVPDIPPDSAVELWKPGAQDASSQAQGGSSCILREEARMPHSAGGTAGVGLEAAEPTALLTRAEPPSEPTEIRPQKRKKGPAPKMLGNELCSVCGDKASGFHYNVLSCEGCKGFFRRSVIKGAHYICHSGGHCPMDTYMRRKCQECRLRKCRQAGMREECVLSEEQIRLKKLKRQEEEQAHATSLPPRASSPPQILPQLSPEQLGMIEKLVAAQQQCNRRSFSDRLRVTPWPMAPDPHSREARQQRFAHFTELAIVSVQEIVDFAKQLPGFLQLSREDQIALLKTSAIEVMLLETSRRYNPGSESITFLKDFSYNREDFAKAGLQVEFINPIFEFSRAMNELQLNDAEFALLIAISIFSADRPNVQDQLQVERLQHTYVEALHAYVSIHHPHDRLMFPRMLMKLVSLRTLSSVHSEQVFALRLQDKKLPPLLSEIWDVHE
Outline: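 Read-out: reporter transcript levels by RT-PCR plus capillary electrophoresis, fluorescence intensity. Transiently transfected HepG2, exogenous NR-GAL4 chimera, GAL4-UAS reporters; 24 h compound exposure. Activity = increase over DMSO negative control.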

[10] = biological target: Hepatocyte nuclear factor 4-alpha (Homo sapiens) (UniProt P41235); assay: ATG_HNF4a_TRANS: Attagene TRANS-FACTORIAL HepG2 Assay for human Hepatocyte Nuclear Factor 4 alpha (HNF4a) (AID 2282982; active = hit-call score of the fitted dose curve at least 0.9, where 1 is the maximum); conditions: HepG2 HNF4a transactivation reporter, mRNA readout
Chain of Hepatocyte nuclear factor 4-alpha (Homo sapiens) (P41235 whole entry, looked up): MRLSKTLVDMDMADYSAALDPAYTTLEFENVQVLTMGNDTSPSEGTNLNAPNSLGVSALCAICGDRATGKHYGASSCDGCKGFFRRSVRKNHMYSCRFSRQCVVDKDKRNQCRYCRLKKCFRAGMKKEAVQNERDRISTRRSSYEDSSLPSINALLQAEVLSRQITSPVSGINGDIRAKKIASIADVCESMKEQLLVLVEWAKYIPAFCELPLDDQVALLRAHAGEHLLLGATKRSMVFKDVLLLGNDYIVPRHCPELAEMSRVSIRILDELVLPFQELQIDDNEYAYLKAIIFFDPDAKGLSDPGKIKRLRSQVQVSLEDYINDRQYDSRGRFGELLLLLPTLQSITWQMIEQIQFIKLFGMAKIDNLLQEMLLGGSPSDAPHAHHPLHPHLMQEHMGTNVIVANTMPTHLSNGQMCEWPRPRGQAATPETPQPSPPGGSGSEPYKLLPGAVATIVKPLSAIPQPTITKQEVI
Outline: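 Transfected HepG2 reporter cells are dosed for 24 h; reporter RNA is reverse-transcribed, amplified, fluorescently labelled and HpaI-digested before CE sizing. Positive-direction fit against DMSO.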

[11] = ATG_M_32_TRANS: Attagene TRANS-FACTORIAL HepG2 Assay for M32 Transcription Factor (Internal Marker) (AID 2282984; active = hit-call score of the fitted dose curve at least 0.9, where 1 is the maximum;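 note: transcript level of a background control reporter unit measured by RT-PCR and capillary electrophoresis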); conditions: HepG2 Attagene TRANS M32 internal marker reporter
Outline: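 Using transiently transfected HepG2 cells exposed to test chemicals for 24 h, reporter transcripts are converted to labelled cDNA fragments and quantified by capillary electrophoresis. DMSO defines the activity baseline.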

[12] = biological target: Nuclear receptor subfamily 4 group A member 2 (Homo sapiens) (UniProt P43354); assay: ATG_NURR1_TRANS: Attagene TRANS-FACTORIAL HepG2 Assay for human Nuclear Receptor Related Protein 1 (NURR1) (AID 2282985; active = hit-call score of the fitted dose curve at least 0.9, where 1 is the maximum); conditions: HepG2 Attagene TRANS reporter, mRNA readout
Chain of Nuclear receptor subfamily 4 group A member 2 (Homo sapiens) (P43354 whole entry, looked up): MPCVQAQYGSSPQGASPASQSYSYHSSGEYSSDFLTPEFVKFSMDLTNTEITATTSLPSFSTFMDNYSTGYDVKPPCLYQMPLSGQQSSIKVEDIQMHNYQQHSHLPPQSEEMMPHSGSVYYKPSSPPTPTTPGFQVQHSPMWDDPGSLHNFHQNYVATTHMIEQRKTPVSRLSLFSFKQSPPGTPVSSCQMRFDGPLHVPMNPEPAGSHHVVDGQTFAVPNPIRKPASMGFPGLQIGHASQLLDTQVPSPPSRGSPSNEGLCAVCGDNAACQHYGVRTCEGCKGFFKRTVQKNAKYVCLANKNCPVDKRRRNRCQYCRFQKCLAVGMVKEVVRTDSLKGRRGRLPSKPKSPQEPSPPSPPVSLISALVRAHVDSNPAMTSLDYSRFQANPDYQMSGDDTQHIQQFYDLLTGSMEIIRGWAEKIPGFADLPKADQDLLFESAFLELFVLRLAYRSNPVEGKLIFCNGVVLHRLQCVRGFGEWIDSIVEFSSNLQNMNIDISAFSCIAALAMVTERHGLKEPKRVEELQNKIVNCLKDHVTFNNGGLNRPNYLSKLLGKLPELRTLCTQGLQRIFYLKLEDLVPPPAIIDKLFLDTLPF
Outline: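 Cells: HepG2, transiently transfected. Exposure: 24 h. Detection: fluorescence of labelled RT-PCR products separated by capillary electrophoresis; upward fit versus DMSO.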

[13] = biological target: Transcriptional activator Myb (Homo sapiens) (UniProt P10242); assay: ATG_Myb_CIS: Attagene CIS-FACTORIAL HepG2 Assay for human Myeloblastosis (Myb) Proto-Oncogene Transcription Factor (AID 2282986); conditions: HepG2 Attagene CIS-FACTORIAL Myb reporter transcription; actives raise or lower the signal
Chain of Transcriptional activator Myb (Homo sapiens) (P10242 whole entry, looked up): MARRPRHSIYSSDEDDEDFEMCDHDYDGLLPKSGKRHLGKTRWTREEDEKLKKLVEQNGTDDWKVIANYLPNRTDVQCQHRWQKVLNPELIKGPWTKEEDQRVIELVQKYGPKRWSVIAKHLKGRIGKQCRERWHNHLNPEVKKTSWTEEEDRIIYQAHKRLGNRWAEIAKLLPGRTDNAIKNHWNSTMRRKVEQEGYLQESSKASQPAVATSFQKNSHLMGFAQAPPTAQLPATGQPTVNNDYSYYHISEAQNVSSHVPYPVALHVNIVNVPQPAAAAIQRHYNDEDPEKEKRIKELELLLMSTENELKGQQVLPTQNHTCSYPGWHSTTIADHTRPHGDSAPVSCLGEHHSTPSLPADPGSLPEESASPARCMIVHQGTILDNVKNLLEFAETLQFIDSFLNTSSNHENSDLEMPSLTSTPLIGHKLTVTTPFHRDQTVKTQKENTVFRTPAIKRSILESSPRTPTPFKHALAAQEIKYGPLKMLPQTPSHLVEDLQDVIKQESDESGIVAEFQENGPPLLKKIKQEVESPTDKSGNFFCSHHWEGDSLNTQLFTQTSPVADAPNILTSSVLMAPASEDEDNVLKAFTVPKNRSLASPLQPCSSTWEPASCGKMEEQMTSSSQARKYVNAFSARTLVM
Outline: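 Transiently transfected HepG2 cells carrying a multiplexed cis-promoter reporter set report endogenous Myb activity after 24 h compound exposure. Reporter mRNA is read by RT-PCR with capillary electrophoresis of fluorescent products, fitted bidirectionally against DMSO.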

[14] = biological target: Nuclear respiratory factor 1 (Homo sapiens) (UniProt Q16656); assay: ATG_NRF1_CIS: Attagene CIS-FACTORIAL HepG2 Assay for human Nuclear Respiratory Factor 1 (NRF1) Orphan Gene (AID 2282987); conditions: HepG2 NRF1 cis-element reporter, Attagene multiplex; actives raise or lower the signal
Chain of Nuclear respiratory factor 1 (Homo sapiens) (Q16656 whole entry, looked up): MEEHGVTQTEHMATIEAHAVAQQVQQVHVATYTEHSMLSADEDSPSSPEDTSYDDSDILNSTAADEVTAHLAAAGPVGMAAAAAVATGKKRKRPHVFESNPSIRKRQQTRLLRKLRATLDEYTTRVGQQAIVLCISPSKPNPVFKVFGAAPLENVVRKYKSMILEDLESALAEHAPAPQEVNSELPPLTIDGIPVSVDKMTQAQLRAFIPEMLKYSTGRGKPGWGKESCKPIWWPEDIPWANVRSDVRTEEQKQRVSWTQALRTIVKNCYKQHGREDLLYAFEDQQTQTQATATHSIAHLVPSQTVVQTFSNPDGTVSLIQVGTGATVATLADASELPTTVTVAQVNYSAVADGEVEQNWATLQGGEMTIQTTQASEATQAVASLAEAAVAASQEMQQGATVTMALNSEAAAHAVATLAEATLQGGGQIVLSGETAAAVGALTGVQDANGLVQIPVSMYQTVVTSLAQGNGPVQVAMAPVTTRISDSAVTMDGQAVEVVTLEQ
Outline: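 HepG2 cells transiently transfected with multiple cis-regulated reporter units, exposed 24 h. Reporter mRNAs measured by RT-PCR, fluorescent labelling, HpaI digestion and capillary electrophoresis; bidirectional fitting against DMSO.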

[15] = biological target: Glucocorticoid receptor (Homo sapiens) (UniProt P04150); assay: ATG_GR_TRANS: Attagene TRANS-FACTORIAL HepG2 Assay for human Glucocorticoid Receptor (GR) (AID 2282978; active = hit-call score of the fitted dose curve at least 0.9, where 1 is the maximum;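 note: activators score as hits since higher reporter transcript over DMSO is fitted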); conditions: HepG2 Attagene TRANS GR reporter, mRNA transcription
Chain of Glucocorticoid receptor (Homo sapiens) (P04150 whole entry, looked up, the tested form may be a part): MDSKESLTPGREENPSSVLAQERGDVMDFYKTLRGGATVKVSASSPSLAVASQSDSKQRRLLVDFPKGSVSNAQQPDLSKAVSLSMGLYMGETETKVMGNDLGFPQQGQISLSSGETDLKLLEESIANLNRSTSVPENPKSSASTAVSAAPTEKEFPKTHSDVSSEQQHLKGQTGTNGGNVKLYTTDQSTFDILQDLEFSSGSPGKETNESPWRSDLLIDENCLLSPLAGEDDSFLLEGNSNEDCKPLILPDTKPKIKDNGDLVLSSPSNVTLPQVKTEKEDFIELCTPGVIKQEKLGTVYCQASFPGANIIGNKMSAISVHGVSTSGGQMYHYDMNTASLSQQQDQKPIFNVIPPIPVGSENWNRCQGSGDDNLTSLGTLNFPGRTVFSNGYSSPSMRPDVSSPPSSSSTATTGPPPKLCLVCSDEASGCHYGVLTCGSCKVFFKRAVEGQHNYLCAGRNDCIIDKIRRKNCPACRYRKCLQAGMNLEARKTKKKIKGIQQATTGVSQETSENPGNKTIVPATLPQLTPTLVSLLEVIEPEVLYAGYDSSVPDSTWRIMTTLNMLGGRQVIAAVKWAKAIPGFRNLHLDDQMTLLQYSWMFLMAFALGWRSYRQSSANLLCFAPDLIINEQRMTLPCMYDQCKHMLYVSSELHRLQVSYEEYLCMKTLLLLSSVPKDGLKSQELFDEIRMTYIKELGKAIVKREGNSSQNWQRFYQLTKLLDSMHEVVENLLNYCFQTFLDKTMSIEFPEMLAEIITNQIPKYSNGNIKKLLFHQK
Outline: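 HepG2 cells transiently transfected with GAL4-UAS reporter units and exogenous GR-Gal4 chimera, dosed 24 h. Reporter mRNA by RT-PCR, FAM labeling, HpaI digest and capillary electrophoresis; gain-of-signal fit versus DMSO.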

[16] = biological target: Bile acid receptor (Homo sapiens) (UniProt Q96RI1); assay: ATG_FXR_TRANS: Attagene TRANS-FACTORIAL HepG2 Assay for Farnesoid X Receptor (FXR) (AID 2282979; active = hit-call score of the fitted dose curve at least 0.9, where 1 is the maximum;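 note: hits raise reporter mRNA above DMSO so AC50 marks FXR activation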); conditions: HepG2 Attagene TRANS FXR-GAL4 reporter transcription
Outline: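 Read-out: fluorescent reporter transcripts quantified by capillary electrophoresis after RT-PCR of total RNA. Source cells were HepG2 transiently carrying chimeric NR-GAL4 plus GAL4-UAS reporter units, dosed 24 h. Activity fitted upward relative to DMSO baseline.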

[17] = biological target: Oxysterols receptor LXR-beta (Homo sapiens) (UniProt P55055); assay: ATG_LXRb_TRANS: Attagene TRANS-FACTORIAL HepG2 Assay for human Liver X Receptor beta (LXRb) (AID 2282981; active = hit-call score of the fitted dose curve at least 0.9, where 1 is the maximum); conditions: HepG2 Attagene TRANS GAL4-LXRb reporter, mRNA
Chain of Oxysterols receptor LXR-beta (Homo sapiens) (P55055 whole entry, looked up, the tested form may be a part): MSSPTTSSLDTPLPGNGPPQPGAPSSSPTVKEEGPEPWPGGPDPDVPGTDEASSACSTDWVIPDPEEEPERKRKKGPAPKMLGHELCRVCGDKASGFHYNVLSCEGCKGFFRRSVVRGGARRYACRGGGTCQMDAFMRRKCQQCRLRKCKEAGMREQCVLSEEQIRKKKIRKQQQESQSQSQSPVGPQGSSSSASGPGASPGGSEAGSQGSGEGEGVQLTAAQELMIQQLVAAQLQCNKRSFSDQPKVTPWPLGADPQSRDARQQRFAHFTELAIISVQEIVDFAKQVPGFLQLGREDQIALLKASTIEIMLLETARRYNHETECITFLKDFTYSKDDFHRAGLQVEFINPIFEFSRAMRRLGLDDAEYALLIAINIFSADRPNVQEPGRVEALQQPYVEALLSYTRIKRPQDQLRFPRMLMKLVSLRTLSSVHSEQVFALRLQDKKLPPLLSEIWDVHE
Outline: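 Cells: HepG2, transiently transfected with GAL4-UAS reporter units plus LXRb-Gal4 fusion. Treatment: 24 h. Detection: reporter mRNA by RT-PCR, 6-FAM labelling, HpaI digestion, capillary electrophoresis.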

[18] = ATG_M_06_TRANS: Attagene TRANS-FACTORIAL HepG2 Assay for M06 Transcription Factor (Internal Marker) (AID 2282983; active = hit-call score of the fitted dose curve at least 0.9, where 1 is the maximum); conditions: HepG2 Attagene TRANS M06 internal marker reporter
Outline: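 After a 24 h chemical treatment of transfected HepG2, RNA underwent DNase I treatment, reverse transcription and reporter-specific PCR; labelled, HpaI-digested products were sized by capillary electrophoresis. Signal increase relative to DMSO defined activity.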

SMILES	outcome [1]	outcome [2]	outcome [3]	outcome [4]	outcome [5]	outcome [6]	outcome [7]	outcome [8]	outcome [9]	outcome [10]	outcome [11]	outcome [12]	outcome [13]	outcome [14]	outcome [15]	outcome [16]	outcome [17]	outcome [18]	AC50 [2]	AC50 [3]
C=O	inactive	inactive	inactive	inactive	inactive	inactive	inactive	inactive	inactive	inactive	inactive	inactive	inactive	inactive	–	–	–	–	–	–
CN(C)CCOCCN(C)C	inactive	inactive	inactive	inactive	inactive	inactive	–	inactive	–	–	inactive	–	inactive	inactive	inactive	inactive	inactive	–	–	–
N#Cc1ccc(CC(=NNC(=O)Nc2ccc(OC(F)(F)F)cc2)c2cccc(C(F)(F)F)c2)cc1	inactive	inactive	inactive	inactive	inactive	inactive	inactive	–	–	–	–	–	inactive	inactive	inactive	–	inactive	–	–	–
CCCCC(CC)COCCC#N (stereo not drawn)	inactive	inactive	inactive	inactive	inactive	–	–	–	–	–	inactive	inactive	inactive	inactive	inactive	–	–	inactive	–	–
CCCCCCCCCCC(CO)CCCCCCCC (stereo not drawn)	inactive	inactive	inactive	inactive	inactive	inactive	–	–	–	–	inactive	–	inactive	inactive	–	–	–	–	–	–
O=C1CCCCCCCCCCOCCCCO1	inactive	inactive	inactive	inactive	inactive	inactive	–	–	inactive	inactive	–	inactive	inactive	inactive	inactive	–	–	inactive	–	–
Fc1c(F)c(F)c(Br)c(F)c1F	inactive	inactive	inactive	inactive	inactive	inactive	–	–	–	–	–	inactive	inactive	inactive	–	–	inactive	inactive	–	–
C=COCCOCCOCCOC=C	inactive	inactive	inactive	inactive	inactive	–	inactive	–	–	inactive	inactive	–	inactive	inactive	–	–	inactive	inactive	–	–
CCOC(=O)c1ccccc1OC	inactive	inactive	inactive	inactive	inactive	–	–	inactive	inactive	–	inactive	–	inactive	–	–	–	inactive	inactive	–	–
c1ccc2sc(SN(C3CCCCC3)C3CCCCC3)nc2c1	inactive	–	–	inactive	inactive	inactive	–	–	inactive	inactive	–	inactive	inactive	inactive	–	inactive	–	–	335 nM (active)	4650 nM (active)
COc1cccc(OC)c1	inactive	inactive	inactive	inactive	inactive	inactive	inactive	–	–	–	–	–	inactive	inactive	inactive	–	inactive	–	–	–
